# In all, about 69,000 compounds went through this assay and about 50 (0.07%) showed an effect of 50% or more. What follows is part of a selection rich in strong results, with near analogues and random picks from the rest.
# Molecular target: Lysine--tRNA ligase (Plasmodium falciparum (isolate 3D7)) (UniProt Q8IDJ8)
# Assay: Pf-KRS-1 (Lysyl-RNA Synthetase-1, KRS-1, cytosolic KRS) from Plasmodium falciparum. Inhibitor assay, 384 well plate, luminescence read.
# Type: functional
# Design: scale not given: in the data most compounds retested in dose-response had high values
# Conditions: 30 µM
# Sequence of Lysine--tRNA ligase (Plasmodium falciparum (isolate 3D7)) (Q8IDJ8 1-583): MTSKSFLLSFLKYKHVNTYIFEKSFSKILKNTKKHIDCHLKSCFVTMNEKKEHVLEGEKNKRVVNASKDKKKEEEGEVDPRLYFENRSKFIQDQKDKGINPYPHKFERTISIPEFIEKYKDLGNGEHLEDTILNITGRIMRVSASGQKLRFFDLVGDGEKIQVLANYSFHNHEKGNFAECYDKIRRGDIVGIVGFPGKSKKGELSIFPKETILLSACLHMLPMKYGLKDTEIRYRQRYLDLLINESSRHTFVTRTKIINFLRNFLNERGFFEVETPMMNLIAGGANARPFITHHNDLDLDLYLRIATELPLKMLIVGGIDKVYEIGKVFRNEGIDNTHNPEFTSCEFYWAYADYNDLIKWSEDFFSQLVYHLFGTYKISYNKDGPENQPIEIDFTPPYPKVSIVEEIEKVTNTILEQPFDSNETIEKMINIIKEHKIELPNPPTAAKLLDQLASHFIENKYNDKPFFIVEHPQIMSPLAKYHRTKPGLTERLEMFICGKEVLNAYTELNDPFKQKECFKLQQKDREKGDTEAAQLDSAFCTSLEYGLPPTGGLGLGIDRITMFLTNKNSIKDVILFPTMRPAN
row,Structure (SMILES),Percent Effect [%]
1,O=C([C@@H]1CCO[C@@H]2CCN(Cc3ccc(F)cc3)C[C@H]21)N1CCCCO1,4.98
2,CC(NC(=O)C1=NN(C)C(=O)CC1)c1ccc(Cl)cc1 (stereo not drawn),6.56
3,CN(C)C(=O)N1C[C@@H]2CC[C@H](C1)N(Cc1nnc(C3CC3)o1)C2,1.65
4,COc1cccc(C2CC(=O)Nc3nc(N)sc32)c1OC (stereo not drawn),62.7
5,Cn1ncc2c1NC(=O)CC2c1ccccc1Br (stereo not drawn),1.2
6,CN(Cc1ccsc1)C(=O)Nc1ccc(=O)n(C)c1,28.4
7,COCCN1C(=O)CO[C@H]2CN(Cc3ccccc3Cl)C[C@@H]21,3.69
8,O=C(NCC1CC1)[C@@H]1CC[C@@H]2[C@@H](CCN2Cc2ccco2)O1,-0.532
9,CCn1nc2c(cc1=O)CN(CC1CCCCO1)CC2 (stereo not drawn),-3.92
10,CC(C)c1ncc2c(n1)CN(CC1CCCCO1)CC2 (stereo not drawn),2.58
11,O=C(NCc1ccoc1)Nc1ccc(CN2CCOC2=O)cc1,2.38
12,O=C(CC1CCCC1)N1C[C@@H]2CCN(c3cccnc3)C[C@@H]2C1,1.75
13,CC(C)C(=O)N1CCN(C(=O)c2cc(C(C)C)no2)[C@H]2CS(=O)(=O)C[C@H]21,2.34
14,COc1ccc(C2CCCN2c2nnc(C)s2)c(OC)c1 (stereo not drawn),-1.09
15,O=C(N1CCCO1)[C@@]12CCO[C@@H]1CCN(Cc1cccnc1)C2,0.613
16,CCC(Cn1ccc2[nH]c(=O)c(C#N)cc2c1=O)OC (stereo not drawn),34.1
17,O=C(c1cccnc1)N1C[C@H]2CN(Cc3cccc(F)c3)C(=O)[C@H]2C1,7.87
18,O=C1CO[C@@H]2CN(Cc3nccs3)C[C@H]2N1Cc1ccncc1,3.56
19,O=C(c1cscn1)N1CC[C@@H]2[C@@H]1CCN2C1CCOCC1,1.62
20,Cc1ncncc1C(=O)N1C[C@H]2CC[C@@H]1CN(C(=O)c1ccncc1)C2,4.91
21,COc1cccc(CN2C[C@@H]3COC[C@]3(CNC(=O)C3CC3)C2)c1,4.5
22,CC(CCc1ccccc1)NC(=O)Nc1cnn(CC(N)=O)c1 (stereo not drawn),2.54
23,Cc1cc(=O)n(C)cc1NC(=O)Cc1cccc(F)c1,19.8

row,Structure (SMILES),Percent Effect [%]
1,Cc1ccc(S(=O)(=O)N2C[C@@H]3CCN[C@@H]3C2)cc1,2.57
2,Cn1cc(C(C)(O)CNc2ccc(Cl)c(C#N)n2)cn1 (stereo not drawn),18.4
3,COc1cccc(C2CC(=O)Nc3nc(N4CCOCC4)sc32)c1OC (stereo not drawn),77.8
4,CCc1ncc2c(n1)CN(CC1CCCCO1)CC2 (stereo not drawn),17.1
5,Cc1ccc(-c2noc(CN3CCc4nn(C)c(=O)cc4C3)n2)cc1,1.64
6,Fc1cnc(N2CCO[C@H]3CN(CC4CCC4)C[C@H]32)nc1,-1.14
7,COc1cccc(CN2C[C@H]3CCNCC[C@H]3S2(=O)=O)c1,-2.39
8,CNc1nc2c(s1)C(c1c(Cl)cccc1Cl)CC(=O)N2 (stereo not drawn),35.2
9,CNC(=O)[C@@H]1C[C@H]2CN(Cc3csc(C)n3)C[C@H]2N1C(C)C,4.1
10,Cc1cccc(C(=O)N2CC[C@H]3C[C@@H](C)O[C@@H]3C2)n1,1.1
11,COc1ncccc1C(=O)N1C[C@@H]2COC[C@]2(CN(C)C)C1,-2.56
12,Cn1cc(NC(=O)NCc2ccoc2)ccc1=O,58.5
13,Cc1c(Cl)cccc1S(=O)(=O)N1C[C@@H]2CC[C@H](C1)N(C)C2=O,3.71
14,CNC(=O)[C@@H]1COC[C@H]2CN(C(=O)COc3ccccc3)C[C@H]21,5.31
15,COCC(=O)N1C[C@H]2CCC[C@@]2(COC)C1,3.43
16,Cc1noc([C@H]2CC[C@@H]3[C@@H](CCN3S(C)(=O)=O)O2)n1,4.83
17,O=C1CC(c2ccccc2Br)c2sc(N3CCOCC3)nc2N1 (stereo not drawn),60.1
18,COCc1nc2cc(NCc3scnc3C)ccc2o1,13.6
19,CCC(=O)N1CCN(C(=O)c2ccc(COC)o2)[C@H]2CS(=O)(=O)C[C@H]21,1.62
20,Cn1cc(NC(=O)NCc2ccsc2)ccc1=O,73.2
21,N#Cc1cc2c(=O)n(CC(O)C(F)(F)F)ccc2[nH]c1=O (stereo not drawn),27.3
22,O=C(Nc1cnccn1)[C@H]1C[C@H]2OCC[C@H]2N(c2ncc(F)cn2)C1,11.9
23,CCC1CCC(CNC(=O)c2c[nH]c(=O)c(Cl)c2)CC1 (stereo not drawn),67.6

row,Structure (SMILES),Percent Effect [%]
1,CCOCC1CN(Cc2ccc(OC)cc2)Cc2nn(C)cc21 (stereo not drawn),-4.8
2,COc1cccc(-c2n[nH]c3c2CN(C(=O)c2cccc(=O)[nH]2)CC3)c1,55.1
3,O=C(c1cnc2[nH]c(=O)[nH]c(=O)c2c1)N1CCCC1C1CCCCC1 (stereo not drawn),2.68
4,Cc1cc(Br)c(O)c(-c2nc(N3CCOCC3)sc2C)c1,2.13
5,COC[C@@]12CC[C@@H](N3CCOCC3)C[C@H]1CCN(c1nc(CO)cs1)C2,10.3
6,CO[C@@H]1CCN(S(=O)(=O)c2cccnc2)[C@@H]2CN(CC3CC3)C[C@@H]21,4.3
7,O=S1(=O)C[C@@H]2[C@H](C1)N(Cc1ccoc1)CCN2Cc1ccncc1,8.97
8,Cc1ncc2c(n1)CN(CC1CCCCO1)CC2 (stereo not drawn),76.2
9,CC(NC(=O)C1=NN(C)C(=O)CC1)c1ccccc1Cl (stereo not drawn),7.44
10,COCCNC(=O)[C@H]1C[C@@H]2CCN(CCc3ccccc3)C[C@@H]2O1,1.68
11,CC(O)CCn1ccc2[nH]c(=O)c(C#N)cc2c1=O (stereo not drawn),58.6
12,COc1cccc(C2SCC(=O)Nc3ccsc32)c1OC (stereo not drawn),1.9
13,Cc1nnc(NC(=O)NCc2ccoc2)s1,0.941
14,CNC(=O)N1CC[C@H]2N(C)CC[C@@]2(C(=O)N2CCOCC2)CC1,5.59
15,COCc1cnc2n1CCN(C(=O)c1ccc3ccccc3n1)C2C (stereo not drawn),10.7
16,COc1ccc(CNC(=O)Nc2ccc(=O)n(C)c2)cc1,77.6
17,COc1cccc(CNCc2ccnc(N3CCOCC3)c2)c1OC,5.86
18,O=C1CO[C@H]2CN(C3CCOCC3)C[C@H]2N1Cc1ccccn1,2.85
19,Cn1cc(NC(=O)N2CCCC2c2cccnc2)ccc1=O (stereo not drawn),4.14
20,COc1ccc(OC)c(C2SCC(=O)Nc3n[nH]cc32)c1 (stereo not drawn),4.67
21,Cn1ccnc1NC[C@@H]1CCC[C@@H]2CN(CC3CC3)C[C@@H]21,9.69
22,O=C(c1c[nH]nn1)N1CCCC1C1CCCCC1 (stereo not drawn),85.6
23,COCc1nc2cc(NCc3sc(C)nc3C)ccc2o1,58.6

row,Structure (SMILES),Percent Effect [%]
1,O=C1CC(c2ccccc2C(F)(F)F)c2sc(N3CCOCC3)nc2N1 (stereo not drawn),82.6
2,O=C(c1ccncc1)N1C[C@@H]2CC[C@H](C1)N(C(=O)C1CCCC1)C2,-0.475
3,Cc1ncsc1CN1C[C@H]2OCC[C@H]2[C@H](C(=O)NCC2CC2)C1,0.98
4,CCCOC(C)Cn1ccc2[nH]c(=O)c(C#N)cc2c1=O (stereo not drawn),61.2
5,N#Cc1cccc(C(=O)Nc2ccc([C@@H](O)[C@H]3COCC(=O)N3)cc2)c1,5.33
6,COCCN1C[C@H]2CCC[C@@H](CNc3ncccn3)[C@H]2C1,5
7,O=c1[nH]c2c(c(=O)n1C1CCCCC1)CCC2Nc1ccccc1Cl (stereo not drawn),61.5
8,CC(C)Oc1ccccc1C1CC(=O)Nc2nc(N3CCOCC3)sc21 (stereo not drawn),82.6
9,Cc1noc(C)c1CN1CC[C@H]2[C@@H]1CCC(=O)N2CC1CCOCC1,3.41
10,O=C(NC1CCCC1)[C@H]1CC[C@@H]2[C@@H](CCN2c2ncc(F)cn2)O1,-0.28
11,CCCn1cc(NC(=O)c2ccc(S(=O)(=O)CC)cc2)ccc1=O,78.9
12,COc1ccccc1C1CC(=O)Nc2nc(N3CCCCC3)sc21 (stereo not drawn),84.3
13,Cn1ncc2c1NC(=O)CC2c1ccccc1Cl (stereo not drawn),6.28
14,CC(O)(CNc1ccc(Cl)c(C#N)n1)c1ccccc1 (stereo not drawn),8.49
15,O=C(N1CCCC1)N1C[C@H]2CCC[C@@]2(COCc2ccccn2)C1,2.76
16,Cc1cc(CN2C[C@@H]3CN(Cc4ccsc4)CCO[C@@H]3C2)no1,3.95
17,Cc1cccc(S(=O)(=O)N2CC[C@H]3[C@H]2CCN3c2ncccn2)c1,1.51
18,CCn1ncnc1C1CC(=O)NCc2nc(N3CCCC3)sc21 (stereo not drawn),2.27
19,Cn1cc(NC(=O)N2CCCC2c2ccccn2)ccc1=O (stereo not drawn),78.9
20,CCCn1cc(NC(=O)c2ccc(S(C)(=O)=O)cc2)ccc1=O,79.3
21,COCCn1cc(NC(=O)C(C)CCc2ccccc2F)ccc1=O (stereo not drawn),34.2
22,Cc1noc(C)c1CN1CC[C@H]2[C@H]1CCN2CC1CCOCC1,59
23,CCCn1cc(NC(=O)c2ccc(N(C)CC)cc2)ccc1=O,6.21

row,Structure (SMILES),Percent Effect [%]
1,CO[C@H]1CC[C@H]2[C@H]1OCCN2Cc1ccc(F)c(F)c1,-6.11
2,CC(C)CS(=O)(=O)N1C[C@H]2C[C@H](C(=O)Nc3cccnc3)[C@@H](C1)O2,-0.957
3,Cc1ccoc1C(=O)N1CC[C@H]2OCC[C@@]2(COCc2ccncc2)C1,6.75
4,Cc1ccc(S(=O)(=O)N2C[C@@H]3C[C@@H](NC(=O)C(C)(C)C)[C@@H]3C2)cc1,6.48
5,Cc1cccc(CN2C[C@@H]3OCCN(S(=O)(=O)N(C)C)[C@@H]3C2)c1,2.13
6,O=C([C@H]1COC[C@H]2CN(c3ccncn3)C[C@H]21)N1CCCC1,-3.71
7,Cc1nccc([C@H]2C[C@@H]3CCN(S(C)(=O)=O)C[C@H]3O2)n1,-0.787
8,CCCN(C(=O)COC)c1nc2c(s1)CCc1c-2cnn1C,74.8
9,Cn1nc2c(cc1=O)CN(Cc1nc(C3CC3)no1)CC2,8.16
10,COc1ccc(CN2C[C@@H]3COC[C@@H](CC(=O)N4CCCC4)[C@@H]3C2)cc1,4.49
11,CCOCC(=O)N1CC[C@@H]2O[C@@H](C)C[C@H]2C1,2.15
12,CC(C)CN1Cc2nc(N3CCCC3)ncc2C1=O,6.16
13,CN1C(=O)CO[C@H]2CCN(C(=O)Cc3ccc4c(c3)CCCC4)CC[C@@H]21,0.27
14,O=c1[nH]c2c(c(=O)n1C1CCCCC1)CCC2NCCc1ccccc1 (stereo not drawn),55.6
15,CNc1nc2c(s1)C(c1cc(Cl)ccc1F)CC(=O)N2 (stereo not drawn),44.9
16,OC1CN(c2nc3c(C(F)(F)F)cccc3s2)C1,-2.21
17,O=C([C@H]1CCS(=O)(=O)[C@@H]2CN(Cc3ccc(F)cc3)C[C@H]12)N1CCCC1,7.12
18,Cn1cccc1C(=O)N1C[C@H](OCC2CCOCC2)[C@H]2COC[C@H]21,3.49
19,Cn1nc2c(cc1=O)CN(Cc1nc(-c3cccnc3)no1)CC2,-1.07
20,COc1ccccc1C1CC(=O)Nc2c1c(=O)[nH]n2C1CCCC1 (stereo not drawn),5.39
21,O=C1CC[C@]2(CC[C@@H](NCc3ccc4c(c3)OCO4)CC2)N1,-2.96

# — ChEMBL document CHEMBL3988442, “University of Dundee, Small-Polar-MMV Screening Library” (2021)
